This is an account of results in PubChem BioAssay AID434970 (Sanford-Burnham Center for Chemical Genomics, 2010).

Among all 11,000 compounds or so, about 310 (2.8%) were called active. Rule as the data show it: active = activity change below about -85%; inactive = the rest. Many of the other results were omitted from the sample, so actives are more common in it than they were.

The subject of the assay is intestinal alkaline phosphatase [Mus musculus]. The experiment in a line: activators of mouse IAP, confirmation, biochemical, luminescence, single concentration (AID 434970). To be noted: purified mouse IAP, CDP-Star luminescence, 30 min, at 10 µM; activation factor: measured here: IAP activation factor, stronger effect = higher value; activity change, negative = activation: stronger effect = lower value.
In the case of `S=C(NCCc1ccc(Cl)cc1)Nc1ccc(Cl)cc1Cl`, the activation factor stood at 1.36 and the activity change, negative = activation is -36.1% (inactive).

As to `CCN(CC)CCCNC(=O)C1c2cc(OC)c(OC)cc2C(=O)N(C)C1c1cccs1` (stereo unspecified), the activation factor was 1.04 and the activity change, negative = activation was -4.25% (inactive).

`S=C(Nc1ccc(Cl)cc1)NC1CC2CCC(C1)N2Cc1ccccc1` (stereo unspecified): the activation factor turned out to be 1.64 and the activity change, negative = activation is -64% (inactive).

As to `Cc1ccc(S(=O)(=O)N2C[C@@H]3[C@H]4CC[C@H](C4)[C@@H]3[C@@H](C)[C@@H]2c2ccn([Si](C(C)C)(C(C)C)C(C)C)c2)cc1`, the activation factor was 0.986 and the activity change, negative = activation is 1.35% (inactive).

Regarding `C[C@H]1CN([C@@H](C)CO)C(=O)c2cc(NC(=O)NC3CCCCC3)ccc2O[C@H]1CN(C)C(=O)Nc1ccc(C(F)(F)F)cc1`, the activation factor turned out to be 1.58 and the activity change, negative = activation was -58.1% (inactive).

For the compound `CCc1cc(Cn2nc(-c3ccccc3)cc2C(=O)NCc2ccc(C)cc2)on1`, the activation factor came out at 1.7 and the activity change, negative = activation was -69.7% (inactive).

Take `Cc1noc2ncnc(Sc3c(Cl)cccc3Cl)c12`: the activation factor was 0.906 and the activity change, negative = activation is 9.4% (inactive).

In the case of `COc1ccc(-n2ncc3c(=O)n(CC(=O)N4c5ccccc5CC4C)cnc32)cc1` (stereo unspecified), the activation factor worked out at 1 and the activity change, negative = activation is -0.2% (inactive).

With `Cc1onc(-c2ccccc2)c1CNC(=O)Nc1cccc(Cl)c1`, the activation factor came to 2.33 and the activity change, negative = activation is -133% (active).

For `COc1ccc(CCNc2nc(-c3ccco3)cc(C(F)(F)F)n2)cc1OC`, the activation factor was determined as 0.889 and the activity change, negative = activation is 11.2% (inactive).

Turning to `S=C(Nc1cc(Cl)cc(Cl)c1)NC1CCN(Cc2ccccc2)CC1`, the activation factor was 1.54 and the activity change, negative = activation was -53.5% (inactive).

For `Cc1ccc(NC(=O)C2CC(=O)NC(N3CCc4ccccc43)=N2)cc1` (stereo unspecified), the activation factor stood at 0.947 and the activity change, negative = activation was 5.35% (inactive).

In the case of `CCN(CC)S(=O)(=O)c1ccc(NC(=O)Cn2c(=O)sc3ccccc32)cc1`, the activation factor amounted to 1.31 and the activity change, negative = activation is -30.9% (inactive).

For the compound `CCN(CC)C(=O)[C@H]1C[C@H](CC(=O)NCCc2ccccn2)C(=O)N2CCc3c([nH]c4cc(-c5ccco5)ccc34)[C@]12C`, the activation factor stood at 1.27 and the activity change, negative = activation was -27% (inactive).

On to `Cc1ccc(NC(=O)NC2CCCCCCC2)cc1C`, for which the activation factor came to 2.56 and the activity change, negative = activation was -156% (active).

Consider `COc1cc(C(=O)NC2CC3CCCC(C2)N3CC(=O)Nc2ccccc2)cc(OC)c1OC` (stereo unspecified), for which the activation factor is 1.07 and the activity change, negative = activation was -6.8% (inactive).

Turning to `O=C(Nc1ccccc1)Nc1ccc(-n2ccc(C(F)(F)F)n2)cc1`, the activation factor was found to be 1.6 and the activity change, negative = activation is -60% (inactive).

For `COc1ccc(CN2CCC(n3nccc3NC(=O)CCCc3ccccc3)CC2)cc1C`, the activation factor is 2.4 and the activity change, negative = activation was -140% (active).

Turning to `COc1cc(OC)c2c(-c3ccccc3)cc(=O)oc2c1C(CCN1CCOCC1)c1ccc(N(C)C)cc1` (stereo unspecified), the activation factor worked out at 0.992 and the activity change, negative = activation was 0.8% (inactive).

On to `C[C@H]1CN([C@@H](C)CO)C(=O)c2cc(NC(=O)Nc3cccc4ccccc34)ccc2O[C@@H]1CN(C)Cc1ccc(-c2ccccc2)cc1`, for which the activation factor worked out at 2.14 and the activity change, negative = activation was -114% (active).

Turning to `CCOc1ccccc1C1N(c2ccc(F)cc2)C(=O)C2CCCN21` (stereo unspecified), the activation factor stood at 0.988 and the activity change, negative = activation was 1.2% (inactive).

As to `COc1cccc(NC(=O)Nc2ccc3c(c2)N(C)C(=O)CS3)c1`, the activation factor was found to be 0.986 and the activity change, negative = activation is 1.5% (inactive).

For `Cc1cccc(NC(=O)NCC2CCN(c3ccc(S(=O)(=O)N4CCOCC4)cc3)CC2)c1`, the activation factor was found to be 2.56 and the activity change, negative = activation was -156% (active).

Turning to `COc1ccc2c(c1)[nH]c1c(=O)n(CCc3cnc[nH]3)cnc12`, the activation factor turned out to be 1.02 and the activity change, negative = activation is -1.9% (inactive).

Turning to `FC(F)(F)c1cccc(NC(=S)NCc2ccccc2)c1`, the activation factor came out at 1.69 and the activity change, negative = activation is -69.2% (inactive).

Consider `Nc1ncnc2c1ncn2[C@@H]1O[C@H](CNC(=O)[C@@H](N)CO)[C@@H](O)[C@H]1O`, for which the activation factor was 0.992 and the activity change, negative = activation was 0.75% (inactive).

With `O=C(NCC1CC1)C1CCCN(S(=O)(=O)c2ccc(-n3cnnn3)cc2)C1` (stereo unspecified), the activation factor amounted to 1.01 and the activity change, negative = activation is -0.9% (inactive).

As for `CCc1ccc(NC(=O)NC(C)c2ccc3c(c2)OCO3)cc1` (stereo unspecified), the activation factor is 2.66 and the activity change, negative = activation is -166% (active).

In the case of `COc1ccc(NC(=O)Nc2ccc3c(c2)C(=O)N([C@H](C)CO)C[C@H](C)[C@@H](CN(C)S(=O)(=O)c2ccccc2)O3)cc1`, the activation factor is 1.98 and the activity change, negative = activation was -97.7% (inactive).

Take `CNC[C@@H]1Oc2ccc(NC(=O)Nc3ccccc3)cc2C(=O)N([C@@H](C)CO)C[C@H]1C`: the activation factor was 1.61 and the activity change, negative = activation was -61.5% (inactive).

Regarding `C[C@H](CO)N1C[C@H](C)[C@@H](CN(C)C(=O)NC2CCCCC2)Oc2ccc(NC(=O)Nc3ccccc3)cc2C1=O`, the activation factor came out at 2 and the activity change, negative = activation was -99.6% (active).

`O=C(Nc1ccc(Cl)cc1)Nc1ccc(-c2cnco2)cc1`: the activation factor was found to be 1.34 and the activity change, negative = activation was -34.5% (inactive).

On to `O=C(CN1CCN(Cc2ccc(Cl)cc2)CC1)N/N=C/c1ccncc1`, for which the activation factor was 0.975 and the activity change, negative = activation is 2.5% (inactive).

Consider `CCCn1ncc(CN2CCC(C(=O)Nc3cccc(-c4cccc(F)c4)c3)CC2)c1C`, for which the activation factor was 5.28 and the activity change, negative = activation was -428% (active).

For `Cc1ccc(NC(=O)Nc2ccccc2F)cc1S(=O)(=O)N1CCOCC1`, the activation factor is 1.52 and the activity change, negative = activation was -51.6% (inactive).

In the case of `S=C(NCCC(c1ccccc1)c1ccccc1)Nc1ccc(Cl)cc1`, the activation factor worked out at 2.1 and the activity change, negative = activation was -110% (active).

On to `CCOc1ccc(-n2c(SCC(=O)NCc3ccco3)nc3c(c2=O)SCC3)cc1`, for which the activation factor was 0.865 and the activity change, negative = activation is 13.5% (inactive).

In the case of `Cc1oc(S(=O)(=O)N2CCCCC2)cc1NC(=O)Nc1ccc(Cl)cc1`, the activation factor was 1.42 and the activity change, negative = activation is -41.8% (inactive).

Turning to `COc1ccc(NC2=C(C(C)=O)C(c3ccc(OC)c(OC)c3)C(C(C)=O)C(C)(O)C2)cc1` (stereo unspecified), the activation factor is 1.08 and the activity change, negative = activation was -7.85% (inactive).

As to `Cc1cc(C)n(CCCN2CCC(C(=O)Nc3cccc(-c4cccc(F)c4)c3)CC2)n1`, the activation factor worked out at 3.01 and the activity change, negative = activation was -202% (active).

For `COc1cccc(OC)c1C(=O)Nc1cccc(C(C)=O)c1`, the activation factor amounted to 0.983 and the activity change, negative = activation was 1.65% (inactive).

As to `CCCCOc1ccc(-c2nnc(-c3ccncc3)o2)cc1`, the activation factor was found to be 0.94 and the activity change, negative = activation was 6.05% (inactive).

Take `CC(=O)NC(NC(=S)Nc1ccc(N=Nc2ccccc2C)cc1C)C(Cl)(Cl)Cl` (stereo unspecified): the activation factor was found to be 0.848 and the activity change, negative = activation was 15.2% (inactive).

For `O=C(O)C1C2C=CC(O2)C1C(=O)NCCC1=CCCCC1` (stereo unspecified), the activation factor is 1.12 and the activity change, negative = activation is -12.2% (inactive).

Take `COc1cc(=O)n(C)c2cc(N(C)C)ccc12`: the activation factor is 0.917 and the activity change, negative = activation is 8.35% (inactive).

Turning to `CC(NC(=S)Nc1ccc(S(=O)(=O)N2CCOCC2)cc1)C1CC2CCC1C2` (stereo unspecified), the activation factor worked out at 2.45 and the activity change, negative = activation was -145% (active).

Regarding `O=C(C[C@H]1C[C@H](C(=O)N2CCCCC2)[C@@]2(CCc3ccccc3)c3[nH]c4cc(-c5ccco5)ccc4c3CCN2C1=O)NCc1ccco1`, the activation factor worked out at 1.16 and the activity change, negative = activation was -16.1% (inactive).

With `Cc1cc(C)c2c(n1)sc1c(=O)[nH]c(SCc3ccccc3)nc12`, the activation factor stood at 0.801 and the activity change, negative = activation was 19.9% (inactive).
